# High-throughput results from PubChem BioAssay.
# Most compounds without a hit are left out; they make up all but 8% or so of the library.
# HCMV inh: qHTS Assay for inhibitors of the human cytomegalovirus (HCMV); actives 4.5% (n = 410,000); activity change, negative = inhibition, % at 57.5 µM; HFF cells, HCMV-luciferase reporter, 72 h; active compounds read low; AID 1259415, 2018; in the data active = activity change below about -60%; inconclusive = no clear call, values can overlap the other calls; inactive = above about -39%
#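 Cell-based, HFFs, 1000 cells/well, 16 h 37C; cpds in DMSO + HCMV-luc, MOI 1 PFU/cell; 72 h 37C; OneGlo luminescence after 5 min RT; norm. to buffer vs Salinomycin 10uM.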
# HCV inh: qHTS Assay for Inhibitors of Hepatitis C Virus (HCV) | Huh7.5.1 HCVcc-Cre infection, luciferase reporter, 44 h | Potency, µM (top dose mostly 41.8 µM), usual class: inhibitors | actives 3.4% (n = 340,000); active = well fitted inhibition curve with a large enough effect; inconclusive = small, poorly fitted or top-dose-only effect, or another doubt; inactive = no such curve, though single readings can be large or run the other way
#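 Whole-lifecycle infectious HCVcc-Cre system; cells 1,000/well, compound then virus (~0.5 moi) added 4 h after plating, 44 h culture. Luciferase read 15 sec following 15 min substrate incubation, room temp.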
# LASV entry inh: qHTS for Inhibitors of binding or entry into cells for Lassa Virus | Lassa virus pseudotype entry inhibition, cell reporter | Potency, µM (titrated, usually from 37.9 µM), actives largely listed as inhibitors | actives 1.2% (n = 300,000); calls by dose curve; tested in HEK293 cells; note: nearly all actives have a fitted effect of over 50% in size
# Marburg entry inh: qHTS for inhibitors of binding or entry into cells for Marburg Virus | Potency, µM (doses to about 37.8 µM), actives largely listed as inhibitors | Marburg virus pseudotyped entry inhibition, cell reporter | actives 1.8% (n = 300,000) | AID 540276, 2011; calls by dose curve; tested in HEK293 cells
# SARS PLpro yeast-1: qHTS of Yeast-based Assay for SARS-CoV PLP | Potency, µM (top dose mostly 32.9 µM), usual class: activators | actives 0.19% (n = 330,000) | S. cerevisiae expressing SARS-CoV PLpro, growth rescue; calls by dose curve; note: nearly all actives have a fitted effect of over 55% in size
# FMDV antiviral: High Throughput Screening for Foot and Mouth Disease Virus Antivirals; FMDV antiviral cell-based qHTS; Potency, µM (titrated, usually from 57.9 µM), hits mostly inhibitors; actives 1.2% (n = 410,000); AID 1159524, 2015; calls by dose curve; tested in HEK293T cells; note: read-out not given here; nearly all actives have a fitted effect of over 45% in size
# SARS PLpro yeast-2: qHTS of Yeast-based Assay for SARS-CoV PLP: Hit Validation. actives 19% (n = 1,000). AID 652038, 2013. shares compounds with SARS PLpro yeast-1. calls only. yeast expressing SARS-CoV PLpro, growth phenotype rescue; call rule not given here
# Numbers stand for hits; 0 = inactive; ? = inconclusive; - = not tested or not shown; + = active, no number; ! = not active in a repeat; [ ] = remark or other dose.
SMILES,HCMV inh,HCV inh,LASV entry inh,Marburg entry inh,SARS PLpro yeast-1,FMDV antiviral,SARS PLpro yeast-2
CCCCc1ccc(NC(=O)c2cc3c(=O)n4ccccc4nc3s2)cc1,0,-,0,0,-,?,-
CCCCn1c(=O)[nH]c(=O)c2c1nc(-c1ccc(C)c([N+](=O)[O-])c1)n2CC,0,?,?,?,0,0,-
CCC(C)(C)C(=O)Nc1cc([N+](=O)[O-])ccc1F,0,0,0,?,0,0,-
COCCn1c(C)cc(/C=C2/SC(=O)N(C(C)C(=O)OC)C2=O)c1C (centres undefined),0,0,-,-,0,0,-
COc1ccc(Cl)cc1NS(=O)(=O)c1cn(C)nc1C,0,0,?,0,?,0,0
CC(NC(=O)COC(=O)Cc1ccc(Cl)cc1)c1ccccc1 (centres undefined),0,0,0,0,0,0,-
CCCN(CC(=O)Nc1ccc(C)cc1Br)CC(=O)Nc1ccc(F)c(F)c1F,0,?,0,?,?,0,0
CCn1nnc(-c2ccccc2NS(=O)(=O)c2ccc(S(=O)(=O)N(C)C3CCCCC3)cc2)n1,0,0,?,?,?,0,+
COCC(C)n1c(SCC(=O)N2CC(=O)Nc3ccccc32)nc2ccccc2c1=O (centres undefined),0,0,-,-,0,0,-
CCOC(=O)c1ccc(-n2c(O)c(/C=N/NC(=O)C3COc4ccccc4O3)c3ccccc3c2=O)cc1 (centres undefined),0,0,?,0,4.5µM,0,0
O=C(O)c1ccc(N/N=C2/CCCc3ccccc32)cc1,0,0,-,-,0,0,-
Cc1cccc(N2CCN(C(=O)C3(S(=O)(=O)c4ccc(Cl)cc4)CC3)CC2)c1C,?,?,-,-,0,0,-
COc1ccc(C2=NN(C(=O)c3ccc(Cl)c([N+](=O)[O-])c3)C(c3ccccc3)C2)cc1 (centres undefined),0,?,?,?,?,0,?
Cc1cc(C(=O)CSc2nc(N)cc(N)n2)c(C)n1CC1CCCO1 (centres undefined),0,0,0,0,0,0,-
COc1cccc(CN2C(=O)COCc3cc(-c4cccc(CO)c4)ccc32)c1,0,-,-,-,-,-,-
Cc1ccc(F)cc1NC(=O)Cn1c(=O)nc(-c2ccccc2F)c2cc(Cl)ccc21,0,-,0,-,-,0,-
O=C(/C=C1\NC2(CCCC2)Cc2ccccc21)C(=O)N/N=C/c1ccccc1O,-71,?,15µM,11µM,7.9µM,0,+
NOCC(=O)O,0,0,0,?,?,0,0
Cc1ccc(C(=O)Nc2cccc(-c3nc(CNC(=O)C4(C)CC4)c(C)o3)c2)s1,-,-,-,-,-,0,-
Cc1ccc(/C=C/C(=O)c2ccccc(=O)c2O)cc1C,-66,?,?,16µM,?,?,?
Cc1c(NC(=O)CSc2ccc(Cl)cc2)cccc1-c1nc2ncccc2o1,?,?,?,?,?,0,?
CC1=C(C(=O)OCc2ccccc2)C(/C=C/c2ccccc2)NC(=S)N1 (centres undefined),0,8.9µM,13µM,?,-,?,+
O=C(N/N=C/c1c(O)ccc2ccccc12)c1ccc[n+](CCO)c1,0,0,0,0,0.89µM,0,0
CC(C)c1ccc(CC(=O)N2CCC2(C)C(=O)Nc2cccc(C#N)c2)cc1 (centres undefined),0,-,-,-,-,0,-
CCCc1c(C(=O)N/N=C/c2ccccc2C(F)(F)F)nnn1-c1nonc1N,0,?,-,-,0,0,-
SMILES,HCMV inh,HCV inh,LASV entry inh,Marburg entry inh,SARS PLpro yeast-1,FMDV antiviral,SARS PLpro yeast-2
O=C(CCN1C(=O)[C@@H]2Cc3ccccc3CN2C1=O)N[C@@H](Cc1ccccc1)C(=O)O,0,0,-,-,6.3µM,0,0
O=C(COC(=O)/C=C/c1cccs1)Nc1nc(-c2ccccc2)cs1,0,0,0,?,14µM,0,+
Cc1ccc(NC(=O)Cn2cccc2)c(Br)c1,0,0,0,?,2.5µM,0,0
Cc1nccn1CCCN1C(=O)CNC1=S,0,0,0,?,4.5µM,0,0
CC(C)NC(=S)N/N=C/c1ccc2c(c1)OCCO2,-67,0,0,?,16µM,0,+
Cc1ccc(CN2[C@@H](CC(C)C)COCCS2(=O)=O)cc1,0,0,-,-,-,0,-
Cn1c2cc(C#N)sc2c2cnn(Cc3ccc(F)cc3)c(=O)c21,0,-,-,-,5.6µM!,0,0
CCOc1ccc(OCC(=O)NCCS(=O)(=O)N2CCN(c3ccc(OC)cc3)CC2)cc1,0,-,0,-,-,0,-
O=C(CCN1CCN(C(c2ccccc2)c2ccccc2)CC1)N/N=C/c1ccc(O)cc1O,0,7.9µM,?,?,4.5µM,0,0
Cc1cccc(C)c1NC(=S)NN1CCN(C)CC1,0,0,0,0,?,0,+
Cc1ccc(C(=O)NCC(c2cccnc2)N2CCc3ccccc32)cc1C (centres undefined),0,-,0,-,-,?,-
CCC(O)c1cc2c(cc1NC(=O)c1cccc(Br)c1)OCCO2 (centres undefined),0,-,0,0,-,0,-
COc1ccc(OCC(=O)Nn2c(-c3ccc(OC)cc3)nc3ccccc3c2=O)cc1,0,0,0,?,?,0,+
N#Cc1ccc(Oc2ccc(-c3cnc4ccccc4n3)cc2)cc1C#N,0,?,0,?,2µM,?,+
Cc1ccnc(NC(c2cc(C)ccc2O)c2ccc3cccnc3c2O)c1 (centres undefined),0,-,?,?,-,0,-
COc1cc(C(=O)NCC(=O)N/N=C(/C)c2cccs2)cc(OC)c1OC,0,0,0,?,?,0,0
CCCOc1ccc2oc(=O)c3c(c2c1)CCCN3C(=O)CN1CCc2ccccc2C1,0,?,?,?,0,0,-
O=C(NCc1ccccc1Cl)c1ccc2c(c1)NC(=O)C(CS(=O)(=O)Cc1ccc(F)cc1Cl)N2 (centres undefined),0,-,0,-,-,0,-
CCCC(=O)Nc1ccc(C(=O)NNC(=O)c2ccco2)cc1,0,0,0,0,?,0,0
Cc1ccc(OC2=NS(=O)(=O)c3ccccc32)cc1,0,0,?,?,?,0,0
CCN1C[C@@H]2[C@@H]3C(=O)N(C)C(=O)[C@@H]3[C@](CC)(C(=O)OC)N2C1=NC,0,0[8.37 µM],-,-,3.5µM,0,0
Cc1cc(C)n2c(NC3CCCCC3)c(-c3cccnc3)nc2n1,0,-,-,-,-,0,-
CCC(Cc1ccccc1)NC(=O)CN1C(=O)COc2ccc(S(=O)(=O)N3CCCCCC3)cc21 (centres undefined),0,-,0,0,-,0,-
Cc1cc(N2CCN(C)CC2)nc(-c2ccccc2O)n1,0,?,-,-,0,0,-
O=C(CSc1ncnc2sc3c(c12)CCC3)N1CCOCC1,0,?,0,0,0,0,-
CC(C)(C)OC(=O)C[C@H]1C/C=C\C[C@@H](CC(=O)N[C@@H](CO)Cc2ccccc2)C(=O)NC[C@H](c2ccccc2)OC1=O,0,0,-,-,3.5µM,0,0
